# High-throughput results as filed in PubChem.
# SIRT5 block = SIRT5 desuccinylase inhibitors, primary screen, biochemical, fluorescence imaging, single point, set 5 | inhibition, % at 15 µM | actives 1.1% (n = 330,000) | NAD-dependent protein deacylase sirtuin-5, mitochondrial (Homo sapiens), Q9NXA8 | Purified SirT5, succinyl-peptide AMC, trypsin-coupled fluorescence; in the data active means inhibition above about 15%
# ERAP1 inh = human ERAP1 aminopeptidase inhibitors, primary screen, biochemical, single point, plate reader; Endoplasmic reticulum aminopeptidase 1 (Homo sapiens), Q9NZ08; recombinant ERAP1, Leu-AMC fluorescence, 60 min; inhibition, % at 10.7 µM; actives 0.15% (n = 340,000); AID 652197, 2013;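 active means mean replicate inhibition of at least 30%, or all replicates individually reaching that 30% level; inactive means mean below 30% and not every replicate reaching it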;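 further: 0% = neutral control wells and 100% = L-leucinethiol positive control wells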
# FGF22 binding = binders of human FGF22 protein, primary screen, FGF22 synaptogenesis inhibitor project, biophysical, thermal shift, single point | activity (Tm shift, normalised), % at 9.99 µM | AID 651658, 2012 | actives 1.5% (n = 340,000) | recombinant FGF22 thermal shift, SYPRO orange fluorescence; percent of sucrose octasulfate shift, DMSO zero;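 active means mean Tm shift, scaled 0 neutral to 100 positive control, at about 1.3% or above, every replicate too, limit read from the data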
# Target sequence (Q9HCT0 whole entry, looked up): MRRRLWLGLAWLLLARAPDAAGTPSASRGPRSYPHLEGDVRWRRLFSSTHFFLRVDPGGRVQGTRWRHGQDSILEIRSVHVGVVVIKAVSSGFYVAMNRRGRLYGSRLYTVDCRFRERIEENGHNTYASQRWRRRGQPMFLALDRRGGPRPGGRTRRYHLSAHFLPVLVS
# Casp6 inh = human caspase-6 inhibitors, primary screen, biochemical, VEID-R110 fluorescence, single point, set 2 | AID 686996, 2013 | inhibition, % at 12.5 µM | actives 0.53% (n = 350,000) | P55212 | purified caspase-6, Z-VEID-R110 cleavage fluorescence;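 active means mean inhibition across replicates at least about 35%, with every replicate also reaching that limit, limit read from the data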;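 further: 0% = median of neutral control wells and 100% = no fluorescence left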
# Active calls of the source: *; / = not tested or not shown. The list is not random: actives were taken first. Their share in the collection is about 3.1%.
SMILES,SIRT5 block,ERAP1 inh,FGF22 binding,Casp6 inh
C[C@H]1CN([C@@H](C)CO)S(=O)(=O)c2ccc(C#CC3CCCC3)cc2O[C@H]1CN(C)C(=O)Cc1ccccc1,17*,0,0,0
COc1ccc2c(c1)C(=O)O[C@@H](c1ccccc1)C[C@@H](O)C(=O)CC2,20*,-1,0,-1
O=C(COC(=O)c1ccc([N+](=O)[O-])o1)NC1CCCCC1,2,1,0,36*
CC[n+]1c(C)n(C)c2cc(S(=O)(=O)N(C)C)ccc21,-3,51*,0,1
Cc1[nH]c(=O)nc(NN=Cc2ccc(Cl)cc2)c1C(=O)Nc1ccc(Cl)cc1,/,4,43*,-6
CCc1ccc(S(=O)(=O)c2ccc(-n3nc(C)cc3N)cc2)cc1,112*,-1,0,0
C=CCNC(=O)COc1ccccc1C#N,-2,-1,0,52*
CCn1c(C)cc(/C=C2/NC(=O)N(Cc3ccccc3F)C2=O)c1C,3,4,0,3
COCC(=O)Nc1ccc2c(c1)[C@@H]1C[C@H](CC(=O)NCc3ccccc3OC)O[C@@H](CO)[C@@H]1O2,1,-3,0,-3
C[C@@H]1CN([C@H](C)CO)C(=O)Cc2cc(NS(=O)(=O)c3ccc(F)cc3)ccc2O[C@@H]1CN(C)C(=O)NC1CCCCC1,-4,0,0,1
CO[C@H]1CN(C)C(=O)c2cc(NC(=O)C3CCC3)ccc2OC[C@H](C)N(C(=O)NC(C)C)C[C@@H]1C,1,-1,0,5
COCC(=O)N1CCC2CC1c1cc(Cl)ccc12 (stereo not given),22*,-4,0,-3
C[C@@H]1CCCCO[C@H](CN(C)S(=O)(=O)c2ccc(Cl)cc2)[C@@H](C)CN([C@H](C)CO)C(=O)c2cc(NC(=O)C3CCCCC3)ccc2O1,0,1,/,-2
C=CCN(C(=O)c1csnn1)C(C(=O)NC1CCCCC1)c1ccc(C)cc1 (stereo not given),-2,0,0,/
Cc1ccc(-n2cc(-c3ccccc3)c3c(N4CCN(C)CC4)ncnc32)cc1,-1,-8,42,1
C[C@@H](NC(=O)C[C@H]1C[C@H]2c3cc(NS(=O)(=O)c4ccc(F)cc4)ccc3O[C@H]2[C@H](CO)O1)c1ccccc1,1,2,0,0
C[C@@H]1CCCCO[C@H](CN(C)C)[C@@H](C)CN([C@H](C)CO)C(=O)c2cc(NC(=O)Nc3ccc4c(c3)OCO4)ccc2O1,-8,0,0,2
COCCCN1C(=O)C(=O)/C(=C(/O)c2ccc(S(=O)(=O)N3CCCCC3)cc2)C1c1ccc(O)c(OC)c1 (stereo not given),-1,0,0,0
O=C(O)C1=CCC=CC1C(=O)O (stereo not given),0,-5,0,68*
Cc1ccc(C)c(S(=O)(=O)N2CCN(C(C)C(=O)Nc3ccccc3-c3ccccc3)CC2)c1 (stereo not given),1,-5,-1,35*
COc1cccc(-c2nnc(SC(C(=O)c3c[nH]c4ccccc34)c3ccccc3)n2C)c1 (stereo not given),-1,-2,43*,3
CN(CC(=O)Nc1ccccc1C(F)(F)F)C(=O)c1ccc(N2C(=O)CCC2=O)cc1,17*,-1,0,4
Cc1ccc(S(=O)(=O)N2C[C@H]3C(=O)C[C@@H](c4ccccc4F)N(S(=O)(=O)c4ccc(C)cc4)[C@H]3C[C@H]2c2cccc3ccccc23)cc1,/,-3,43*,-2
CN1[C@H](C(=O)NC2CCCC2)[C@@H](CO)[C@@H]2Cn3c(ccc(-c4cccc(F)c4)c3=O)[C@@H]21,4,4,/,-1
CCOC(=O)c1ccc(NC(=S)NCCc2ccccc2F)cc1,0,1,44*,-2
COc1ccc(S(=O)(=O)Nc2ccc3c(c2)C(=O)N([C@H](C)CO)C[C@@H](C)[C@H](CN(C)S(=O)(=O)c2ccc(F)cc2)OCCCC[C@H](C)O3)cc1,10,-1,0,-2
COc1ccc(S(=O)(=O)Nc2ccc3c(c2)C(=O)N([C@H](C)CO)C[C@@H](C)[C@H](CN(C)C(=O)C2CCCCC2)OCCCC[C@@H](C)O3)cc1,11,2,1.5*,0
O=C1c2cccc([N+](=O)[O-])c2C(=O)N1c1ccccc1,1,-2,0,2
C/C(=N\NC(=O)CC#N)c1ccc(Oc2ccccc2)cc1,-4,0,44*,-3
